In PubChem BioAssay AID488890 (Southern Research Specialized Biocontainment Screening …, 2010):
Screen size: about 320,000 compounds; about 1,300 (0.41%) were called active. About 3% were inconclusive and are not listed. The rule behind the calls is not given here. These entries were drawn from the full list. Results with a measured potency or affinity are listed apart.

experiment: growth inhibition of non-replicating M. tuberculosis (AID 488890); conditions: Mycobacterium tuberculosis non-replicating, at 25 µM, stronger effect = higher value;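 note: plate controls were DMSO cells for no effect and high antibiotic wells for full effect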

| SMILES | inhibition [%] |
| --- | --- |
| COc1ccc(CN2CCN(c3ccccc3OC)CC2)cc1OC | -6.29 |
| Nc1ccc(C(=O)OCc2nc3ccccc3s2)cc1 | 68.4 |
| O=C(COC(=O)c1ccc(Br)o1)Nc1nc2ccccc2s1 | 71.5 |
| COc1ccc(C2=NOC(C(=O)N(C)Cc3ccccc3)C2)cc1 (stereo unspecified) | 48.3 |
| O=C(c1ccc(F)cc1)C(Cc1ccccc1)N1CCCCC1 (stereo unspecified) | 63.6 |
| Cc1cc(=O)n2ccsc2n1 | 0.97 |
| Cc1ccn2c(=O)cc(C)nc2c1 | 4.9 |
| CCOc1ccc(N(CC(=O)N2CCN(c3ccc(F)cc3)CC2)S(=O)(=O)c2c(C)noc2C)cc1 | 21.6 |
| Cn1nc([N+](=O)[O-])nc1Sc1nnc(-c2ccccc2)o1 | 78 |
| COC(=O)CSc1nnc(-c2ccccc2OC)o1 | 77.4 |
| CCCOc1ccc(N2CC(C(=O)NC(C)C)CC2=O)cc1 (stereo unspecified) | -9.57 |
| CCC(=Nc1ccc2c(c1)CCC2)c1c(O)n(C)c(=O)n(C)c1=O | 7.71 |
| CCC(=Nc1cccc(C(F)(F)F)c1)c1c(O)n(C)c(=O)n(C)c1=O | -2.54 |
| COc1cccc(OC)c1C(=O)OCC(=O)N1CC(C)CC(C)C1 (stereo unspecified) | -15.5 |
| Cc1nnc(C)n1/N=C/c1c(O)ccc2ccccc12 | 3.2 |
| Cc1nc2ccccc2c(=O)n1/N=C/c1c(O)ccc2ccccc12 | 40.6 |
| Fc1cccc(Nc2cc(-n3cccn3)ncn2)c1 | 21.4 |
| CN(Cc1cccs1)S(=O)(=O)c1ccc(Cl)cc1F | 44.2 |
| Cc1ccc(N=Cc2nc(-c3ccco3)oc2O)cc1 | 73.2 |
| Oc1oc(-c2ccco2)nc1C=Nc1ccccc1 | 17 |
| CC(C)(O)C#Cc1ccc(CN2CCN(C3CCCCC3)C(CCO)C2)s1 (stereo unspecified) | 11.2 |
| CCN(CC)CCOC(=O)/C=C/c1ccccc1OC | -10.5 |
| COc1ccc(NC(=O)Nc2ccccc2F)c(C)c1 | 20.6 |
| COc1ccc(C)cc1Nc1n[n+](-c2ccccc2)c(-c2ccc(SC)cc2)s1 | 76.9 |

| SMILES | inhibition [%] |
| --- | --- |
| CCOc1cc(-c2sc(Nc3ccc(CC)cc3)n[n+]2-c2ccccc2)ccc1OC | 63.8 |
| Oc1cc2c(cc1CN1CCN(c3ncccn3)CC1)OCO2 | 8.73 |
| N#Cc1nc(-c2cccs2)oc1NCc1ccccc1 | 29.7 |
| C=CCNc1oc(-c2cccs2)nc1C#N | -2.7 |
| CC1CCCC(NS(=O)(=O)c2cc3c(cc2Cl)NC(=O)CO3)C1C (stereo unspecified) | 31.5 |
| Cc1ccc(C2(C)NC(=O)N(CC(=O)N(C)CC(=O)Nc3cccc4ccccc34)C2=O)cc1 (stereo unspecified) | 7.1 |
| O=C1CN=C(c2ccccc2)c2cc(Cl)ccc2N1 | 5.86 |
| COc1ccc(C2=NCC(=S)Nc3ccc(Cl)cc32)cc1OC | -21 |
| O=C(CN1C(=O)C(=O)N(CCC2=CCCCC2)C1=O)Nc1ccc(F)cc1F | 8.84 |
| Cc1nc2ccccc2nc1OCC(=O)Nc1cc(C(F)(F)F)ccc1N1CCOCC1 | 5.99 |
| CN(C)/C=C1/OC(=O)C(C#N)=C1c1ccc(Cl)cc1 | -0.58 |
| O=C1O/C(=C/c2ccccc2)c2ccccc21 | -7.13 |
| COc1cc(/C=C/[N+](=O)[O-])ccc1OC(=O)c1cc2ccccc2oc1=O | 37.8 |
| COc1ccc(N(CC(=O)Nc2ccccc2C)S(=O)(=O)c2c(C)[nH]c(=O)[nH]c2=O)cc1 | 8.99 |
| CC(C)NC(=O)Cn1c(SCC(=O)c2ccc(F)cc2)nc2ccccc21 | 7.83 |
| CN=C1NN=C(c2cc(C)n(-c3ccc(Cl)cc3)c2C)CS1 | 14.6 |
| Cc1cc(C2=NNC(=NC3CC3)SC2)c(C)n1-c1c(C)n(C)n(-c2ccccc2)c1=O | 4.63 |
| CCc1ccc(NS(=O)(=O)c2cc3c4c(c2)CCN4C(=O)CC3)cc1 | 1.05 |
| Cc1oc(-c2cccc(Cl)c2)nc1CN1CCCC(C(=O)NCc2ccco2)C1 (stereo unspecified) | 22.8 |
| Nc1c(C(=O)OCC(=O)NCc2ccccc2)[nH]c(=O)[nH]c1=O | -9.15 |
| Cc1[nH]c(=O)[nH]c(=O)c1/C=C/C(=O)O | -4.51 |
| CCCCn1c(N)c(N(CC(C)C)C(=O)c2ccc(-c3ccc(Cl)cc3)o2)c(=O)[nH]c1=O | 74.7 |
| CNS(=O)(=O)c1ccc(-c2ccc(C=C3C(=O)NC(=O)NC3=O)o2)cc1 | -1.77 |
| NS(=O)(=O)c1ccc(-c2ccc(C=C3C(=O)NC(=O)NC3=O)o2)cc1 | 2.79 |

| SMILES | inhibition [%] |
| --- | --- |
| CCCc1nc(SCc2ccc(Cl)cc2Cl)n[nH]1 | 2.74 |
| Nc1nc(SCc2ccc(Cl)cc2Cl)n[nH]1 | 1.74 |
| Cc1cccc2nc(CNC(=O)C3CCC(=O)N(Cc4ccccc4F)C3)cn12 (stereo unspecified) | -13.7 |
| CC(C)n1c(SCC(=O)Nc2ccc(F)cc2)nnc1C1CC1 | -1.85 |
| Cc1nn(C(=O)CCC(=O)NCc2ccc(OC(C)C)cc2)c2ccccc12 | -4.46 |
| CN(C#N)c1nccc(-c2cccs2)n1 | 19 |
| Cc1ccc(C(=O)/C=C\NCc2ccccc2)cc1 | 37.6 |
| Cc1ccc(N/C=C/C(=O)c2ccc(C)cc2)cc1 | 19.2 |
| COc1ccc(CCNC(=O)c2ccc(Cl)cc2)cc1 | 74.1 |
| COc1ccc(C(=O)NNC(=O)Nc2ccc(Cl)cc2)cc1 | -7.99 |
| COc1ccc(N/C=C/C(=O)c2ccc(Cl)cc2)cc1 | 45.2 |
| COc1ccc(C(=O)NCC(=O)NCC(=O)OCc2ccc(Cl)cc2)cc1 | -0.72 |
| COC(=O)c1sc2nc(N3CCCCC3)c3c(c2c1N)CCCC3 | 1.1 |
| COC(=O)C1=C(C)OC(N)=C(C#N)C1c1ccc(OC)c(CSc2ccccn2)c1 (stereo unspecified) | 10.8 |
| Cc1ccn2c(=O)nc(SCC(=O)N3CCCC3)nc2c1 | 8.52 |
| O=C(CN1CCCCC1)N/N=C/c1ccc(Cl)cc1Cl | -4.16 |
| O=C1CCC(=O)N1CNc1cccnc1 | 3.84 |
| COc1ccc(NCN2C(=O)CCC2=O)cc1 | 61 |
| COc1ccccc1-c1cn(C(C)(C)C)nc1C | -1.55 |
| O=C(N/N=C/c1cc(Br)c(O)c(Br)c1)c1cccc(C(F)(F)F)c1 | 21 |
| O=C(N/N=C/c1cccc(C(F)(F)F)c1)c1ccc(O)cc1 | 16.8 |
| C[C@H](CO)N1C[C@H](C)[C@@H](CN(C)S(=O)(=O)c2cn(C)cn2)Oc2ccc(NC(=O)NC3CCCCC3)cc2C1=O | -8.37 |
| Cc1ccc(S(=O)(=O)N2CCOCC2)cc1C(=O)N1CCN(c2ccc(C(F)(F)F)cn2)CC1 | 7.63 |
| CCCOc1cc(C)c(S(=O)(=O)NCc2cccs2)cc1C | 6.87 |

| SMILES | inhibition [%] |
| --- | --- |
| Cc1cc(NCCO)nc(-n2nc(C)cc2C)n1 | 39.2 |
| CNc1cc(C)nc(-n2nc(C)cc2C)n1 | 77.6 |
| CCOc1ccc(Nc2cc(C)nc(N3CCOCC3)n2)cc1 | 4.96 |
| COc1ccc(Nc2cc(C)nc(N3CCOCC3)n2)cc1 | 11.6 |
| COC1(c2cc(-c3ccccc3)nc(N)n2)CCCCC1 | 39.4 |
| CC1CN(C(C)C(=O)NC(c2ccccc2)c2ccccc2)CC(C)O1 (stereo unspecified) | -1.17 |
| Cc1cc(NC(=O)CSc2nnnn2-c2ccc(C)c(C)c2)no1 | -1.12 |
| O=C(C1CCCN(S(=O)(=O)c2ccc(Br)cc2)C1)N1CCOCC1 (stereo unspecified) | -4.37 |
| COCCn1cnc2c1c(=O)[nH]c(=O)n2Cc1ccccc1 | -2.83 |
| Cc1[nH]n2c(=O)c3c(nc2c1-c1cccc2ccccc12)CCC3 | 61.6 |
| Cc1[nH]n2c(=O)c3c(nc2c1-c1ccc(F)cc1)CCCC3 | 18.2 |
| O=c1c2c(nc3c(-c4cccc(Br)c4)c[nH]n13)CCCC2 | 76.9 |
| N#Cc1c[nH]n2c(=O)c3c(nc12)CCC3 | -2.17 |
| Cc1ccc(S(=O)(=O)/N=C(/Nc2ccc(F)cc2F)c2ccc(F)cc2)cc1 | -16.3 |
| CC(Oc1ccc(Cl)cc1Cl)C(=O)Nc1ncccn1 (stereo unspecified) | 61.7 |
| Cc1cccc(C)c1OC(=O)CCN1C(=O)C2C3C=CC(C4CC34)C2C1=O (stereo unspecified) | 67.5 |
| Cc1ccc(SCC(=O)NCC2COc3ccccc3O2)cc1 (stereo unspecified) | 29.9 |
| CCS(=O)(=O)CCSc1nc2ccccc2o1 | -14.9 |
| c1ccc2oc(CCc3nc4ccccc4o3)nc2c1 | -3.04 |
| Cc1ccc2oc(=O)c(/C=C(\O)CC(C)C)nc2c1 | -17.2 |
| Cc1ccc2oc(=O)c(/C=C(\O)C(C)(C)C)nc2c1 | -1 |
| C/C(O)=C/c1nc2ccccc2[nH]c1=O | 1.47 |
| CC(C)(C)/C(O)=C/c1nc2ccccc2[nH]c1=O | -2.24 |
| Cc1ccc(C(=O)CN2C(=O)NC3(CCCCCC3)C2=O)c(C)c1 | -9.85 |

| SMILES | inhibition [%] |
| --- | --- |
| CCOc1ccc(-c2nnc3sc(COc4ccc(Cl)cc4)nn23)cc1 | -1.47 |
| CS(=O)(=O)Nc1cccc(C2=NN(C(=O)c3ccccc3Cl)C(c3ccccc3O)C2)c1 (stereo unspecified) | 30.8 |
| CC1CCN(S(=O)(=O)c2cccc(C(N)=O)c2)CC1 | 0.16 |
| CCn1c(CCCCc2n[nH]c(=S)n2CC)n[nH]c1=S | -11.8 |
| CC(=O)Nc1ccc(NC(=O)C2CCN(C(=O)NC3CCCCC3)CC2)cc1 | -3.9 |
| Cn1nc(C(=O)NNC(=O)C2CSC3(C)CCC(=O)N23)c2ccccc2c1=O (stereo unspecified) | -11.1 |
| O=C(NCCCn1ccnc1)c1cc2cc([N+](=O)[O-])ccc2oc1=O | -4.48 |
| Cc1ccc2[nH]c(C)c(CCNC(=O)c3c(N)no[n+]3[O-])c2c1 | 28.6 |
| COC(=O)c1ccc(-c2csc(NC(=O)C3=COCCO3)n2)cc1 | 34.1 |
| CC(C)NC(=O)c1cc(=O)n(C)c(=O)n1C | 1.53 |
| Cc1nn(C)c(Oc2ccc(Cl)cc2)c1C(=O)O | 5.18 |
| O=S(=O)([N-]c1nc2ccccc2nc1-n1cc[n+](Cc2ccccc2)c1)c1ccc(Br)cc1 | 8.51 |
| Cc1cccn2c(=O)c3cc(C(=O)N4CC(C)CC(C)C4)sc3nc12 (stereo unspecified) | 0.79 |
| CSc1nc2c(c(=O)[nH]c(=O)n2C)n1Cc1ccccc1 | 4.61 |
| Cc1cc(C)n(-c2nc3c(c(=O)[nH]c(=O)n3C)n2CC(C)C)n1 | 0.87 |
| Cn1c(=O)[nH]c(=O)c2c1nc(N)n2Cc1ccccc1 | -16.3 |
| CC(C)Cn1c(NCCN(C)C)nc2c1c(=O)[nH]c(=O)n2C | -11.4 |
| O=C(Nc1nnc(S(=O)(=O)N2CCCC2)s1)c1cccc([N+](=O)[O-])c1 | 43.7 |
| NC(=O)c1ccc[n+](Cc2ccccc2)c1 | -8.91 |
| CC(C)(C)C1CCC(C(=O)Nc2ccccc2)CC1 (stereo unspecified) | 77.8 |
